Reference: PubChem BioAssay (NCI)
This is part of a sample that, as a whole, favours compounds with a hit. Of some 83,000 tested, about 20% had one in any assay.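 Results are percent growth after 48 hours of single-concentration exposure. 100 means growth as in untreated cells, lower positive values show inhibition; negative values down to -100 show cell death.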 A number with no mark means an inactive call. Activity calls are given as the source filed them.

Test system: A498 renal
Assay: NCI-60 one-dose screen, 48 h (100 = growth as untreated, 0 = no growth, -100 = all killed)
Details: 10 µM
Protocol: Growth inhibition of the A498 human tumor cell line is measured as a screen for anti-cancer activity. Cells are grown in 96 well plates and exposed to the test compound for 48 hours. Compounds are tested at a single concentration, which is 10^-5 M for most compounds. The reported endpoint is percent growth (GI% or GIPRCNT), where numbers from 0 - 100% represent growth inhibition, and numbers from -100% - 0 represent cell death. For example, a value of 40 represents 60% growth inhibition. A value of 0 means no net growth occurred over the course of the experiment. A value of -40 indicates 40% of cells at the beginning of the experiment died by the end of the experiment. A value of -100 means all cells are dead at the end of the experiment.
NCI-60 Human Tumor Cell Lines Screen was performed using the standard one-dose NCI protocol, which is described in more detail at https://dtp.cancer.gov/discovery_development/nci-60/default.htm.
Compounds with GIPRCNT values below 10 were considered active. Activity score was based on GIPRCNT using the following formula: […]
Score is 0 for GIPRCNT values of 100 or above, 50 for GIPRCNT values of 0, and 100 for GIPRCNT values of -100.

SMILES	growth
CCc1c(C)[nH]c(=O)c(C(N)=O)c1C#N	105%
O=[N+]([O-])c1ccc(Br)o1	102%
Cn1c(=O)c2[nH]c(C(O)c3ccc(Cl)cc3)nc2n(C)c1=O (stereo not given)	95.1%
C=CCNC(=S)NN	81%
O=C(NC1CCCC1)c1ccc(N2CCC(NCc3cccc(C(F)(F)F)c3)CC2)cc1	92.1%
FC(F)(F)c1ccc(-c2nc(-c3nc4cc(Cl)c(Cl)cc4[nH]3)c3ccccn23)cc1	38.5%
Cc1nc2cc(-n3c(-c4ccc(F)cc4)nc4ccccc4c3=O)ccc2n1Cc1ccccc1	-5.66% (active)
CCCCCN(CCCCC)C(C)C(O)c1ccc2cc(Cl)c3ccccc3c2c1 (stereo not given)	83.1%
COc1ccc(C2C=C(c3ccc(Cl)c(Cl)c3)N=C3SC(C)=CN32)cc1 (stereo not given)	91%
Cc1nn2c(/C=C3/C(=O)Nc4ccc(Cl)cc43)c(-c3ccccc3)nc2s1	43.8%
COc1ccc(Nc2nc(NCc3ccccc3)c3ccccc3n2)cc1	38.9%
CN(C)Cc1cccs1	117%
COc1cccc2c1O/C(=C\c1ncc([N+](=O)[O-])n1C)C2=O	-33.4% (active)
COc1ccc(/C(CS(=O)(=O)c2ccccc2)=N\O)cc1	102%
Cn1c([N+](=O)[O-])cnc1C=C1C(=O)c2ccccc2C1=O	70.1%
O=C(c1ccc(Cl)cc1)c1no[n+]([O-])c1C(=O)c1ccc(Cl)cc1	106%
O=C1/C(=C/c2ccc(O)cc2O)N=C2SCCCN12	90.1%
CN(C)c1ccc2c(c1)OC(N)=C(C#N)C2c1ccc2c(c1)CCO2 (stereo not given)	-9.63% (active)
CCCc1ccnc(NS(=O)(=O)c2ccc(N)cc2)n1	79.2%
Nc1cc(O)cc(O)c1	116%

SMILES	growth
COCCOC(=O)NC(=O)Nc1ccc(/C(=N/O)c2ccc(Cl)cc2)cc1	-14.2% (active)
Oc1cc(O)c(Br)cc1Br	96.7%
CC(C)C[C@H](NC(=O)CCn1ccc2ccccc2c1=O)B(O)O	7.69% (active)
COc1cccc2c1C(=O)c1c(O)c3c(c(O)c1C2=O)C[C@@](O)(C(=O)COC(=O)c1cccnc1)C[C@@H]3OC1CC(N)C(O)C(C)O1 (stereo not given in full)	-56.6% (active)
CC(C)c1[nH]nc2c(NCc3ccc(-c4ccccn4)cc3)nc(SCCN(C)C)nc12	-66.3% (active)
CCOC(=O)Nc1ccc2c(c1)C(=O)N(CCOC)c1ccccc1O2	4.67% (active)
Cn1c(N)c(N=Cc2ccccc2)c(=O)n(C)c1=O	116%
Oc1ccc(/C=N\Nc2ccccn2)c(O)c1	70.7%
Cc1nc(Nc2nc3ccccc3o2)nc(-c2cccc([N+](=O)[O-])c2)c1C(=O)Nc1ccc(F)c(Cl)c1	-37.2% (active)
C=CCOc1ccc2c(c1)CC[C@@H]1[C@@H]2CC[C@]2(C)C(=O)/C(=N/O)C[C@@H]12	50.2%
COc1cc(/C=C/C(=O)c2cc(-c3ccc(F)cc3)ccc2O)cc(OC)c1OC	81.8%
Cc1cn(C(=O)/C(Cl)=C(/Cl)C(=O)O)c2ccccc12	124%
Cc1nc2sccn2c1-c1csc(Nc2cccc(Cl)c2C)n1	36.1%
COc1ccc(Cn2cc3c(c2-c2ccccc2)CC(C)(C)c2cnoc2-3)cc1	49.4%
NC(=O)C12C(=O)NC(=O)C1(C(=O)O)C21CCCC1 (stereo not given)	114%
COc1cc(C2C(C#N)=C(c3c[nH]c4ccccc34)Nc3nc(N)[nH]c(=O)c32)cc(OC)c1OC (stereo not given)	89.9%
CCOC(=O)CNC(=O)Nc1ccc(Oc2ccc(NC(=O)NCC(=O)OCC)cc2)cc1	95.7%
CCCCOCCOCCOCc1cc2c(cc1Br)OCO2	-60.6% (active)
COc1ccc(S(=O)(=O)Nc2ccc(OCc3nnc(-c4ccc(Cl)cc4)o3)c(F)c2)cc1	47%
O=C(CCc1ccccc1)N1CCN(C(=O)CCc2ccccc2)CC1	152%
